The results in this text go back to PubChem BioAssay (Tox21).

Results filed as inconclusive are left out. Activity calls are given as the source filed them. Calls follow the shape of the dose curve; as a rule, active = well fitted cell-killing curve with a large enough effect in the repeat runs; inconclusive = weak or mixed curves; inactive = flat fitted curve, though single readings scatter.
% is scaled to controls: 0 for no effect and ±100 for the full control effect.

A short description of the experiment: qHTS assay to identify small molecule antagonists of the estrogen related receptor (ERR) signaling pathway from Tox21 library - cell viability counter screen (AID 1224834). Also: nearly all actives have a fitted effect of over 30% in size. The conditions noted are these: ERR reporter cells viability, CellTiter-Fluor, 17.5 h; series mostly up to 92.4 µM. The text has this: National Center for Advancing Translational Sciences [NCATS]
NIH Chemical Genomics Center [NCGC]
U.S. Environmental Protection Agency [EPA]
National Institutes of Environmental Health Sciences [NIEHS]
National Toxicology Program [NTP]
U.S. Food and Drug Administration [FDA]
Estrogen related receptors (ERRs), the first orphan nuclear receptors discovered, play an important role in the control of cellular energy metabolism. ERRs are required for high-energy production in response to the environmental challenges. ERR-alpha was also identified as an adverse marker for breast cancer progression; ERR-alpha-positive tumors have a poor prognosis. To screen and to identify environmental compounds that perturb the ERR signaling pathways could provide valuable information for potential therapeutic or preventive measures in the treatment of metabolic disease. To differentiate true ERR antagonists or agonist from cytotoxic substances, the assay is multiplexed with cell viability assay.
Tox21 Assay Protocol Summary:
The ERR cells were dispensed at 2,000 cells/5 ul/well in 1536-well white plates using a Multidrop dispenser. After the assay plates were incubated at a 37 C/5% CO2 incubator for 6 hours, 23 nL of compounds dissolved in DMSO, positive and negative controls or DMSO only was transferred to the assay plate by a pin tool. The plates were incubated at 37 C for 17.5 hours. 1 ul/well of CellTiter-Fluor reagent was added into the assay plates using a Flying Reagent Dispenser. After 30-minute incubation at 37 C/5% CO2, the fluorescence intensity in the plates was measured using a ViewLux plate reader.
(In general: In qHTS, concentration-response curves come from the screen itself.)
In the case of `CCCCCC/C=C/C(=O)OC`, the compound was classed as inactive. Still for that read-out and setting: the value for `C/C=C(\C)C(=O)OCCc1ccccc1` was “inactive”. For `C=Cc1ccc(C(C)(C)C)cc1`, the call was inactive. Same read-out and setting: the value for `OC[C@@H](O)C(O)[C@@H](O)CO` (stereo not given in full) was “inactive”; that for `CCN(CC)CCN` was “inactive”; that for `Cc1cc(C)c(C(=O)O)c(C)c1` was “inactive”. Still for that read-out and setting: under `CNCCS(=O)(=O)O` stands “inactive”; under `CCO[Si](CC)(OCC)OCC`, “inactive”; under `c1ccc2cnccc2c1`, “inactive”. On the same count and under the same terms, the value for `C[C@]12CCC(=O)C=C1CC[C@H]1[C@@H]3CC[C@](O)(C(=O)CO)[C@@]3(C)C[C@H](O)[C@@]12F` was “inactive”. As to `NCCOCCN`, the result was inactive. On to `N[C@@H](Cc1ccc(O)cc1)C(=O)O`, for which the viability change, negative = cytotoxic is 1.55% [at 8.39 µM] (inactive). As to `O=C=NCC1CCCC(CN=C=O)C1` (stereo not given), the call was inactive. With `CCCCCc1cccc(=O)o1`, the result was inactive. As for `CC1(C)CC(OC(=O)CCCCCCCCC(=O)OC2CC(C)(C)NC(C)(C)C2)CC(C)(C)N1`, the viability change, negative = cytotoxic was -0.749% [at 19 µM] (inactive).

On to `CC(C)COC(=O)c1ccccc1`, for which the result was inactive. Turning to `CCCC(=O)OC/C=C(\C)CCC=C(C)C`, the outcome was inactive. With `O=C1c2ccccc2C(=O)c2cc(Cl)ccc21`, the viability change, negative = cytotoxic was 1.32% [at 8.39 µM] (inactive). Consider `CN(C)CCCO[C@@H]1[C@H]2OC(C)(C)O[C@H]2O[C@@H]1C(O)CO` (stereo not given in full), for which the compound was classed as inactive. On the same count and under the same terms, the value for `CC1c2ccccc2CN1NC(=O)c1ccc(Cl)c(S(N)(=O)=O)c1` (stereo not given) was “inactive”. For the compound `CC1=NN(c2ccc(S(=O)(=O)O)cc2)C(=O)C1`, the compound was classed as inactive. On to `CC(=O)c1cc(C)oc1C`, for which the result was inactive. Regarding `O=C1CCC(=O)N1Cl`, the result was inactive. `C=CC(=O)CCCCC`: the compound was classed as inactive. As for `OC1(c2ccc(Cl)cc2)CCNCC1`, the compound was called inactive. As to `CC(C)NC(=O)c1ccc(C=O)cc1`, the result was inactive. As for `[O]=[Mo](=[O])=[O]`, the viability change, negative = cytotoxic was 3.34% [at 19 µM] (inactive).

For `Cc1ccc(N)cc1S(=O)(=O)O`, the compound was classed as inactive. Still for that read-out and setting: the value for `COc1cc(OC)nc(O[C@H](C(=O)O)C(OC)(c2ccccc2)c2ccccc2)n1` was “inactive”. Still for that read-out and setting: the value for `[O-][n+]1cccc(/C(Cl)=N/OC[C@@H](O)CN2CCCCC2)c1` was “inactive”. On the same count and under the same terms, the value for `CO/N=C(/C(=O)N[C@@H]1C(=O)N2C(C(=O)[O-])=C(C[n+]3ccn4ncccc43)CS[C@H]12)c1nsc(N)n1` was “inactive”; that for `CCCCC1CCC(O)CC1` (stereo not given) was “inactive”; that for `CCCCCCCCCCCCCCC(=O)NC(CO)CCCCCCCCCCCCCC` (stereo not given) was “inactive”.

On to `C=CCCCCCCCCC(=O)OCCCC`, for which the result was inactive.

Take `CN(C)C(C)(C)CO`: the compound was called inactive.

On to `c1ccc(-c2nn[nH]n2)cc1`, for which the compound was classed as inactive.

Turning to `C[C@H]1[C@@H](c2ccccc2)NC(=O)N1C`, the outcome was inactive. With `C=CC/C=C/C`, the compound was classed as inactive. Still for that read-out and setting: under `CC(=O)CC(=O)Nc1ccc(C)cc1C` stands “inactive”. As for `O=Cc1cc2ccccc2o1`, the result was inactive.
